# Measurements reported in PubChem BioAssay (NCATS).
# Inconclusive results are not listed. Entries that show only a call come without a potency. Calls of active or inactive are those of the source. Calls follow the shape of the dose curve; as a rule, active = well fitted cell-killing curve with a large enough effect; inconclusive = small, poorly fitted or top-dose-only effect, or effect the other way; inactive = no such curve, though single readings can be large or run the other way.
# Experiment: qHTS of pediatric cancer cell lines to identify multiple opportunities for drug repurposing: Confirmatory screen for SJ-GBM2 cells (AID 1347116);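 also: 48 hour compound exposure; nearly all actives have a fitted effect of over 60% in size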
# Conditions: SJ-GBM2 glioblastoma cells, viability; series mostly up to 45.9 µM
# Excerpt: Drug repurposing or repositioning has been offered as a strategy for drug development in oncology programs. This approach has special potential for childhood cancers and other rare or orphan diseases, where the expected return on new drug development has been a disincentive to pharmaceuticals.
# In this project we exploit the poly-pharmacology of drugs to discover new indications via phenotypic screening of a panel of 19 well-characterized cell lines derived from solid tumors seen in children and adolescents. The goal is to identify approved drugs with previously unrecognized anticancer properties that has the potential to reveal new mechanisms and biological processes involved in carcinogenesis or drug resistance. We employed a titration-based paradigm (quantitative high-throughput screening or qHTS), where all compounds were tested at multiple concentrations for their effect on cell viability. Concentration-response curves (CRCs) were derived directly from the primary screen, and both potency and efficacy values were used to identify compounds with robust bioactivity profiles. We screened the NIH Chemical Genomics Center (NCGC) Pharmaceutical Collection (NPC) and Mechanism Interrogation Plate (MIPE) small molecule collections of approved and investigational compounds against these cell lines; and measured metabolically active cells after 48 hours of compound treatment as a proxy for cell viability.
# Assay Submitter: Nathalia J. Martinez, National Center for Advancing Translational Sciences, National Institutes of Health, Rockville, MD, USA; email: natalia.martinez@nih.gov
# [1] Shen, M et al. Quantitative high-throughput phenotypic screening of pediatric cancer cell lines identifies multiple opportunities for drug repurposing. Oncotarget 2017 Dec 19;9(4):4758-4772. PMID 29435139.
# The cells were obtained from University of North Carolina (UNC), Pediatric Preclinical Testing Program (PPT), and Coriell Institute (CI).
# qHTS cell viability assay:
# Cells were assayed in growth media at a density of 500-1,000 cells/well. Five microliters of cells were dispensed into 1,536-well, white, solid-bottom, TC-treated plates (Greiner Bio One) using a multidrop dispenser and incubated at 37 degrees C, 5% CO2, under a humidified atmosphere for 5 hours. Twenty-three nanoliters of compounds and controls (neutral control DMSO or positive control bortezomib at final concentration of 2.3 µM) were subsequently transferred by Kalypsys pintool. For primary screens, the MIPE collection was tested at 11-point dilutions (final concentrations range from 0.78 nM to 46 µM) and the NPC collection at 8-point dilutions (final concentrations range from 0.59 nM to 46 µM). Compounds tested in follow-up screens were assayed at 11-point dilutions. Cells were incubated for 48 hours, followed by addition of 3 uL of CellTiter-Glo (Promega). After a 15 min incubation at room temperature, samples were analyzed for luminescence intensity using a ViewLux High-throughput CCD imager equipped with clear filters.
# Potency is read from the fitted curve at half-maximal effect.
row,Compound,Potency
1,O=C(O)c1ccc(-c2c[nH]c3ncc(-c4ccccc4)cc23)cc1C1CCCC1,inactive
2,CC1(C)CCC(CN2CCN(c3ccc(C(=O)NS(=O)(=O)c4ccc(NCC5CCOCC5)c([N+](=O)[O-])c4)c(Oc4cnc5[nH]ccc5c4)c3)CC2)=C(c2ccc(Cl)cc2)C1,inactive
3,NS(=O)(=O)c1cccc2c1C(=O)c1cccc(O)c1C2=O,4.14 µM (active)
4,O=c1cc(-c2ccc(O)cc2)oc2cc(O)cc(O)c12,inactive
5,CC1(C)S[C@H]2[C@H](NC(=O)[C@@H](N)c3ccc(O)cc3)C(=O)N2[C@@H]1C(=O)O,inactive
6,O=C(Nc1cccc(Br)c1)c1cccc(S(=O)(=O)N2CCCCCC2)c1,inactive
7,CCc1ccc(OCc2ccccc2C(=O)Nc2ccc3nc(C)cc(N)c3c2)cc1,11.7 µM (active)
8,C=C1C(=O)[C@@]23C(CC[C@@H]1[C@H]2O)[C@@]12CO[C@]3(O)[C@@H](O)[C@@H]1C(C)(C)CC[C@@H]2O (some centres not stated),20.8 µM (active)
9,Cc1nnc(C(C)C)n1C1C[C@H]2CC[C@@H](C1)N2CC[C@H](NC(=O)C1CCC(F)(F)CC1)c1ccccc1 (some centres not stated),10.4 µM (active)
10,CO[C@H]1C=CC=C(C)C(=O)NC2=CC(=O)C(NCCN(C)C)=C(C[C@@H](C)C[C@H](OC)[C@@H](O)[C@@H](C)C=C(C)[C@@H]1OC(N)=O)C2=O,inactive
11,CC(=O)Oc1cc2c(s1)CCN(C(C(=O)C1CC1)c1ccccc1F)C2 (configuration not stated),4.14 µM (active)
12,NC1=N[C@@]2(c3cc(NC(=O)c4ccc(F)cn4)ccc3F)COC[C@@H]2CS1,inactive
13,CC1(C)O[C@H]2C[C@@H]3[C@H]4CCC5=CC(=O)C=C[C@]5(C)[C@@]4(F)[C@@H](O)C[C@]3(C)[C@]2(C(=O)CO)O1,inactive
14,CN[C@@H](C)C(=O)N[C@H]1CN(C(=O)CC(C)C)CC[C@H]2CC[C@@H](C(=O)NC(c3ccccc3)c3ccccc3)N2C1=O,inactive
15,CC(=NNC(=S)N1CCC1)c1ccccn1,inactive
16,O=c1[nH]cnc2c1ncn2[C@H]1CC[C@@H](CO)O1,inactive

row,Compound,Potency
1,Oc1ccc(C2CCN(c3ccnc4ccccc34)CC2)cc1O,1.17 µM (active)
2,CO[C@H]1C[C@@H]2CC[C@@H](C)[C@@](O)(O2)C(=O)C(=O)N2CCCC[C@@H]2C(=O)O[C@H]([C@H](C)C[C@@H]2CC[C@H](OCCO)[C@H](OC)C2)CC(=O)[C@H](C)C=C(C)[C@@H](O)[C@@H](OC)C(=O)[C@H](C)C[C@H](C)C=CC=CC=C1C,inactive
3,COc1cc2ncnc(Nc3ccc(F)c(Cl)c3)c2cc1OCCCN1CCOCC1,2.4 µM (active)
4,Nc1ncnc2c1ncn2[C@@H]1O[C@@H](CO)[C@H](O)[C@H]1O,inactive
5,CO[C@H]1C(=O)[C@]2(C)[C@@H](OC)C[C@H]3OC[C@@]3(OC(C)=O)[C@H]2[C@H](OC(=O)c2ccccc2)[C@]2(O)C[C@H](OC(=O)[C@H](O)[C@@H](NC(=O)OC(C)(C)C)c3ccccc3)C(C)=C1C2(C)C,inactive
6,CCCCCCCCCCCC1=C(O)C(=O)C=C(O)C1=O,inactive
7,O=C1c2ccccc2-[n+]2ccc3c([nH]c4ccccc43)c21,2.61 µM (active)
8,COc1cc(N2CCC(N3CCN(C)CC3)CC2)ccc1Nc1ncc(Cl)c(Nc2ccccc2S(=O)(=O)C(C)C)n1,23.3 µM (active)
9,O=C1C(Cl)=C(NCCN2CCOCC2)C(=O)c2ncccc21,14.7 µM (active)
10,CC=C(C)C(=O)O[C@H]1C(C)=C[C@]23C(=O)[C@@H](C=C(CO)[C@@H](O)[C@]12O)[C@H]1[C@@H](C[C@H]3C)C1(C)C,inactive
11,CC(C)n1nc(-c2ccc3oc(N)nc3c2)c2c(N)ncnc21,0.165 µM (active)
12,O=C1NC(=O)C(=Cc2ccc3c(c2)OC(F)(F)O3)S1,inactive
13,CC(C)(C(=O)NCC(F)(F)C(F)(F)F)C(=O)N[C@@H]1C(=O)Nc2ccccc2-c2ccccc21,inactive
14,CN(C)C1CCN(C(=O)c2ccc(NC(=O)Nc3nc(N4CCOCC4)nc(N4CCOCC4)n3)cc2)CC1,1.47 µM (active)
15,O=C(O)CCC1CCC(c2cc(F)ccc2F)(S(=O)(=O)c2ccc(Cl)cc2)CC1 (configuration not stated),inactive
16,CC1(C)CCC2=C(O1)c1ccccc1C(=O)C2=O,1.31 µM (active)
